The list is not random: actives were taken first. Their share in the collection is about 2.9%.
GAA850 FXN act: frataxin GAA850 promoter activation | HEK293 lucGAA850 FXN promoter luciferase reporter, 24 h; percent of 10 µM SAHA response | activation, % at 6 µM | 360,000 tested, 0.56% active;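 active means activation above the average of all compounds screened plus 3 SD, cutoff fixed separately per campaign, cut at about 7.5% in these data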
SMARCA2 act: increases SMARCA2 function in MMTV reporter cells; MG213 cells, MMTV-luciferase reporter, dexamethasone, overnight; activation, % at 9.1 µM; 370,000 tested, 1% active; AID 652017; in the data active means activation above about 7.8%
FAS-TE inh: inhibitors of human fatty acid synthase thioesterase domain. inhibition, % at 15 µM. AID 602261. 360,000 tested, 0.67% active. P49327. recombinant FAS-TE, OMFH fluorogenic substrate, fluorescence endpoint;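 active means compounds whose normalised, plate-corrected inhibition of enzyme fluorescence in the single-dose primary screen is 50% or more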
KLK7 zymogen act: proKLK7 (human) activation, primary screen. AID 652039. 370,000 tested, 0.9% active. activation, % at 7 µM. P49862. purified proKLK7, EDANS-DABCYL substrate fluorescence; 100% is mature enzyme control, 0% vehicle;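 active means activation above the mean of all tested compounds plus 3 SD, computed per campaign excluding outliers beyond control limits, cut at about 13% in these data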
Target sequence (P49862 whole entry, looked up): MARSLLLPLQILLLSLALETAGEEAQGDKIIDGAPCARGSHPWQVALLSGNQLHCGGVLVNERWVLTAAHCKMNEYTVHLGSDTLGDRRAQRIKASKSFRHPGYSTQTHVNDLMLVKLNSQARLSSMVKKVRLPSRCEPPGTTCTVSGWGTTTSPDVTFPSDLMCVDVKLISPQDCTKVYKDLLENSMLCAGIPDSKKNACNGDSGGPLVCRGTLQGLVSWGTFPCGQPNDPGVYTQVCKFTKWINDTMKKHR
FAS-TE inh conf: FAS thioesterase (human) inhibition, confirmation; inhibition, % at 15 µM; recombinant FAS-TE, OMFH fluorogenic substrate, fluorescence; shares compounds with FAS-TE inh; 2,300 tested, 45% active;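 active means compounds inhibiting the enzyme by at least 50% at 15 µM in any one of the replicates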
SMARCA2 conf: SMARCA2 activation, confirmation screen; AID 652260; activation, % at 9.1 µM; shares compounds with SMARCA2 act; 3,500 tested, 30% active; MG213 cells, MMTV-luciferase with dexamethasone, luminescence, overnight; MG213 cells expressing E1A, Rb sequestered; DMSO wells 0%, reference activator 100%;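 active means activation above its plate's cutoff, the mean activation of tested wells plus 3 SD, cut at about 7.9% in these data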
GAL4-VP16 Luc: GAL4-VP16 reporter activation counter-screen | shares compounds with SMARCA2 act | HEK293 GAL4-VP16 pG5luc reporter, luciferase luminescence; scaled: DMSO wells 0%, SAHA wells 100% | activation, % at 9.1 µM | 3,500 tested, 41% active | AID 686939;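 active means activation above the solvent-only control well mean plus 3 SD, averaged across control plates, cut at about 5.2% in these data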
proKLK7 act conf: proKLK7 activation, confirmation | purified proKLK7, EDANS-DABCYL substrate fluorescence; scaled: vehicle 0, mature enzyme 100 | activation, % at 7 µM | 3,200 tested, 68% active | shares compounds with KLK7 zymogen act;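 active means activation, as change over the incubation, above the mean of all tested compounds plus 3 SD, cut at about 13% in these data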
EDANS interfere: fluorescence interference counter-screen for KLK7 activators; shares compounds with KLK7 zymogen act; EDANS-DABCYL substrate fluorescence interference, no enzyme, 4 h; solvent 0%, active enzyme control 100%; activation, % at 7 µM; 3,200 tested, 80% active;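 active means activation above the all-compound mean plus 3 SD, ignoring values outside control-based bounds, cut at about 4.8% in these data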;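 further: value is the 4 h activation minus the activation read at time zero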
K7 EDANS ctr: optically interferes with EDANS-DABCYL fluorescence, kallikrein-7 activator counter-screen | shares compounds with KLK7 zymogen act | EDANS-DABCYL peptide fluorescence interference, no enzyme | EC50, µM | 250 tested, 20% active;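 active means compounds that raise the fluorescence signal in this interference counterscreen, with EC50 at or below 10 µM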;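 further: intact quenched peptide substrate alone read at 355 nm excitation and 520 nm emission; signal is fluorescence gain from T0 to T4 after four hours at room temperature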
Numbers stand for hits; n = inactive; x = no result shown.

SMILES	GAA850 FXN act	SMARCA2 act	FAS-TE inh	KLK7 zymogen act	FAS-TE inh conf	proKLK7 act conf	EDANS interfere	others
O=C(c1cc2cc(Br)ccc2o1)N1CCN(c2ccccc2)CC1	n	8.1	n	n	x	x	x	SMARCA2 conf=n;GAL4-VP16 Luc=n
Nc1ncn(CC(=O)c2ccccc2)n1	n	n	n	n	x	x	x
C=CCOC(=O)COc1ccc2c(C)c(CC)c(=O)oc2c1	n	n	70	27	73	n	13
Cc1c(Cl)cccc1NC(=O)CSc1sc2c(O)cc(=O)[nH]c2c1C#N	n	n	n	n	x	x	x
CCCCCCCNC(=O)C1(CC2CC(c3cccc(Br)c3)=NO2)CCNCC1 (stereo unspecified)	n	n	n	n	x	x	x
CC1=NNC(=O)C1C(c1ccc(F)cc1)C(C#N)C#N (stereo unspecified)	n	n	n	n	x	x	x
COC(=O)c1c(NC(=O)CC2NCCNC2=O)sc2c1CCCC2 (stereo unspecified)	n	n	n	n	x	x	x
Cc1ccc(C(=O)N/C(=C/c2ccc(-c3ccc([N+](=O)[O-])cc3)o2)C(=O)NCCCN(C)C)cc1	n	9.5	57	n	56	x	x	SMARCA2 conf=12;GAL4-VP16 Luc=n
CCOc1ccccc1N1CC(C(=O)NNC(=O)c2ccc(F)cc2)CC1=O (stereo unspecified)	n	n	n	n	x	x	x
O=C(Nc1ccc(Oc2cccnc2)cc1)c1ccc([N+](=O)[O-])cc1	n	n	n	n	x	x	x
CN(C)CCCNC(=O)C[C@H]1C[C@H](C(=O)N2CCOCC2)[C@@]2(CCC3CCCC3)c3[nH]c4cc(-c5ccco5)ccc4c3CCN2C1=O	n	8.2	70	68	78	51	51	SMARCA2 conf=n;GAL4-VP16 Luc=n
O=C(Cn1c(=O)c2sccc2n(Cc2ccc([N+](=O)[O-])cc2)c1=O)NCCc1ccccc1	n	10	75	n	76	x	x	SMARCA2 conf=n;GAL4-VP16 Luc=n
Cc1nc(N2CCOCC2)nc(Oc2ccccc2)c1[N+](=O)[O-]	n	11	52	n	n	x	x	SMARCA2 conf=n;GAL4-VP16 Luc=n
CCCCn1c(=NC(=O)c2ccco2)c(C(=O)OCC)cc2c(=O)n3cccc(C)c3nc21	n	n	56	18	n	n	n
Cc1cccn2c(=O)c(/C=C(\C#N)C(N)=O)c(N3CCN(Cc4ccc5c(c4)OCO5)CC3)nc12	n	n	56	15	69	n	n
O=C(C[C@H]1C[C@H](C(=O)N2CCOCC2)[C@@]2(CCC3CCCC3)c3[nH]c4cc(-c5ccco5)ccc4c3CCN2C1=O)NCCN1CCOCC1	n	n	69	91	80	90	101
COc1cc(/C=C2\CCC/C(=C\c3ccc(O)c(OC)c3)C2=O)ccc1O	n	n	n	n	x	x	x
COCCCNC(=O)C[C@H]1C[C@H](C(=O)N2CCOCC2)[C@@]2(CCC3CCCC3)c3[nH]c4cc(-c5ccco5)ccc4c3CCN2C1=O	n	n	59	23	29	13	18
CCOC(=O)c1cc2c(=O)n3ccccc3nc2n(CC2CCCO2)c1=NC(=O)/C=C/c1ccccc1 (stereo unspecified)	n	n	80	92	83	16	n	K7 EDANS ctr=n
O=C(c1cc(-c2cccs2)nc2ccccc12)N1CCN(c2ccccc2O)CC1	n	n	n	n	x	x	x
CCCCc1c(-c2ccccc2OC)ncn1CCc1ccc(OC)cc1	x	n	n	n	x	x	x

Screening results (PubChem)
